The record followed here is PMC9911399, “Two distinct binding modes provide the RNA-binding protein RbFox with extraordinary sequence specificity”.

T1: RBFOX1 RRM RbFoxmut (Fox-RRM*) (Homo sapiens, UniProt Q9NWB1 109-208, R118D;E147R;N151S;E152T)
T1 sequence: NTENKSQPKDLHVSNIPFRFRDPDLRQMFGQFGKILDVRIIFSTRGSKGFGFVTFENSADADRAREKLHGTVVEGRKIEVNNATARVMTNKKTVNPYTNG

B1: CUUCGUG (DNA:RNA)
RNA: GGGAGACCGGAAUUCAGAUUGUCCCUUCGUGUUAAAUCCCGUCGUAGCCACCA
DNA 1: CAATCTGAATTCCGGTCTCCC
DNA 2: TGGTGGCTACGACGGGATT
B2: CACUUAC (DNA:RNA)
RNA: B1 RNA with U26A, U27C, C28U, G29U, U30A, G31C
DNA 1: CAATCTGAATTCCGGTCTCCC
DNA 2: TGGTGGCTACGACGGGATT
B3: CGAAUGA (DNA:RNA)
RNA: B1 RNA with U26G, U27A, C28A, G29U, U30G, G31A
DNA 1: CAATCTGAATTCCGGTCTCCC
DNA 2: TGGTGGCTACGACGGGATT
B4: GGAAUGA (DNA:RNA)
RNA: GGGAGACCGGAAUUCAGAUUGUCCGGAAUGAUUAAAUCCCGUCGUAGCCACCA
DNA 1: CAATCTGAATTCCGGTCTCCC
DNA 2: TGGTGGCTACGACGGGATT
B5: GAAUGAU (DNA:RNA)
RNA: B4 RNA with G26A, A28U, U29G, G30A, A31U
DNA 1: CAATCTGAATTCCGGTCTCCC
DNA 2: TGGTGGCTACGACGGGATT
B6: GAAUUUU (DNA:RNA)
RNA: B4 RNA with G26A, A28U, G30U, A31U
DNA 1: CAATCTGAATTCCGGTCTCCC
DNA 2: TGGTGGCTACGACGGGATT
B7: GUCCGAA (DNA:RNA)
RNA: B1 RNA with C25G, U27C, U30A, G31A
DNA 1: CAATCTGAATTCCGGTCTCCC
DNA 2: TGGTGGCTACGACGGGATT
B8: CGUUAAA (DNA:RNA)
RNA: B1 RNA with U26G, C28U, G29A, U30A, G31A
DNA 1: CAATCTGAATTCCGGTCTCCC
DNA 2: TGGTGGCTACGACGGGATT
B9: GAAUUGA (DNA:RNA)
RNA: B4 RNA with G26A, A28U
DNA 1: CAATCTGAATTCCGGTCTCCC
DNA 2: TGGTGGCTACGACGGGATT
B10: GAUGAUU (DNA:RNA)
RNA: B1 RNA with C25G, U26A, C28G, G29A, G31U
DNA 1: CAATCTGAATTCCGGTCTCCC
DNA 2: TGGTGGCTACGACGGGATT
B11: GAAAUGA (DNA:RNA)
RNA: B4 RNA with G26A
DNA 1: CAATCTGAATTCCGGTCTCCC
DNA 2: TGGTGGCTACGACGGGATT
B12: GAAUGAA (DNA:RNA)
RNA: B4 RNA with G26A, A28U, U29G, G30A
DNA 1: CAATCTGAATTCCGGTCTCCC
DNA 2: TGGTGGCTACGACGGGATT
B13: GUAAUGA (DNA:RNA)
RNA: B4 RNA with G26U
DNA 1: CAATCTGAATTCCGGTCTCCC
DNA 2: TGGTGGCTACGACGGGATT
B14: GACCGAA (DNA:RNA)
RNA: B1 RNA with C25G, U26A, U27C, U30A, G31A
DNA 1: CAATCTGAATTCCGGTCTCCC
DNA 2: TGGTGGCTACGACGGGATT
B15: GACUAAG (DNA:RNA)
RNA: B1 RNA with C25G, U26A, U27C, C28U, G29A, U30A
DNA 1: CAATCTGAATTCCGGTCTCCC
DNA 2: TGGTGGCTACGACGGGATT
B16: CAUAAUU (DNA:RNA)
RNA: B1 RNA with U26A, C28A, G29A, G31U
DNA 1: CAATCTGAATTCCGGTCTCCC
DNA 2: TGGTGGCTACGACGGGATT
B17: AUCUAGU (DNA:RNA)
RNA: B1 RNA with C25A, U27C, C28U, G29A, U30G, G31U
DNA 1: CAATCTGAATTCCGGTCTCCC
DNA 2: TGGTGGCTACGACGGGATT
B18: UCGACUC (DNA:RNA)
RNA: B1 RNA with C25U, U26C, U27G, C28A, G29C, G31C
DNA 1: CAATCTGAATTCCGGTCTCCC
DNA 2: TGGTGGCTACGACGGGATT
B19: UACACUA (DNA:RNA)
RNA: B4 RNA with G25U, G26A, A27C, U29C, G30U
DNA 1: CAATCTGAATTCCGGTCTCCC
DNA 2: TGGTGGCTACGACGGGATT
B20: UCCUGAU (DNA:RNA)
RNA: B1 RNA with C25U, U26C, U27C, C28U, U30A, G31U
DNA 1: CAATCTGAATTCCGGTCTCCC
DNA 2: TGGTGGCTACGACGGGATT
B21: ACCUCGU (DNA:RNA)
RNA: B4 RNA with G25A, G26C, A27C, A28U, U29C, A31U
DNA 1: CAATCTGAATTCCGGTCTCCC
DNA 2: TGGTGGCTACGACGGGATT
B22: GAGUAGC (DNA:RNA)
RNA: B4 RNA with G26A, A27G, A28U, U29A, A31C
DNA 1: CAATCTGAATTCCGGTCTCCC
DNA 2: TGGTGGCTACGACGGGATT
B23: CGAUGAC (DNA:RNA)
RNA: B1 RNA with U26G, U27A, C28U, U30A, G31C
DNA 1: CAATCTGAATTCCGGTCTCCC
DNA 2: TGGTGGCTACGACGGGATT
B24: GAAUGAC (DNA:RNA)
RNA: B4 RNA with G26A, A28U, U29G, G30A, A31C
DNA 1: CAATCTGAATTCCGGTCTCCC
DNA 2: TGGTGGCTACGACGGGATT
B25: AGAUUGA (DNA:RNA)
RNA: B4 RNA with G25A, A28U
DNA 1: CAATCTGAATTCCGGTCTCCC
DNA 2: TGGTGGCTACGACGGGATT
B26: ACCAGAA (DNA:RNA)
RNA: B4 RNA with G25A, G26C, A27C, U29G, G30A
DNA 1: CAATCTGAATTCCGGTCTCCC
DNA 2: TGGTGGCTACGACGGGATT
B27: GAUUGAC (DNA:RNA)
RNA: B1 RNA with C25G, U26A, C28U, U30A, G31C
DNA 1: CAATCTGAATTCCGGTCTCCC
DNA 2: TGGTGGCTACGACGGGATT
B28: AGAAUGA (DNA:RNA)
RNA: B4 RNA with G25A
DNA 1: CAATCTGAATTCCGGTCTCCC
DNA 2: TGGTGGCTACGACGGGATT
B29: UGAAUAU (DNA:RNA)
RNA: B4 RNA with G25U, G30A, A31U
DNA 1: CAATCTGAATTCCGGTCTCCC
DNA 2: TGGTGGCTACGACGGGATT
B30: AGAUUAU (DNA:RNA)
RNA: B4 RNA with G25A, A28U, G30A, A31U
DNA 1: CAATCTGAATTCCGGTCTCCC
DNA 2: TGGTGGCTACGACGGGATT
B31: AAUCAGU (DNA:RNA)
RNA: B1 RNA with C25A, U26A, G29A, U30G, G31U
DNA 1: CAATCTGAATTCCGGTCTCCC
DNA 2: TGGTGGCTACGACGGGATT

Where a chain is given by its changes, count along the chain named. Over roughly 16,000 sequences, “ka relative to ugcaugu” has its median near 0.096; the highest 2% begin near 0.35. The list comes from a sample in which the highest values are over-represented; it also holds similar and randomly drawn sequences.

The test has as its target T1, RBFOX1 RRM RbFoxmut (Fox-RRM*). Briefly: EMSA; HiTS-Eq, 1 nM pool, 10 min; buffer printed only for the single-RNA assays: 10 mM Tris pH 7.5, 150 mM NaCl, 3.4 mM EDTA, 0.001% NP-40, 30 C. The following applies: tags: His6 N-terminal (pET28a); label: 5' 32P. The gist of the method:
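A pool of RNA with 7 randomized nucleotides, 5′-radiolabelled and with DNA-annealed flanks, was equilibrated at 1 nM for 10 min in 50 µL with purified RbFox RRM, wild type or mutant, across increasing protein concentrations. Free RNA was separated by 8% native PAGE, excised, reverse-transcribed, barcoded by PCR and sequenced. Relative association constants were obtained from read-count changes of each RNA species versus the control reaction and normalised to the cognate motif.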
In general terms: A gel shift assay detects complexes by their altered migration in electrophoresis.
As to B1, the binding signal is 0.135 KA relative to UGCAUGU. With B2 the figure was 0.1 KA relative to UGCAUGU; with B3, 1.04 KA relative to UGCAUGU. In the case of B4 it was 0.772 KA relative to UGCAUGU; in that of B5, 0.641 KA relative to UGCAUGU; in that of B6, 0.1 KA relative to UGCAUGU. In the case of B7 it was 0.0703 KA relative to UGCAUGU; in that of B8, 0.107 KA relative to UGCAUGU; in that of B9, 0.129 KA relative to UGCAUGU. Take B10: the binding signal was 0.084 KA relative to UGCAUGU. With B11 the figure was 0.0974 KA relative to UGCAUGU; with B12, 0.873 KA relative to UGCAUGU. In the case of B13, the binding signal is 0.121 KA relative to UGCAUGU.

Turning to B14, the binding signal is 0.0991 KA relative to UGCAUGU.

B15: the binding signal was 0.101 KA relative to UGCAUGU.

Consider B16, for which the binding signal is 0.0899 KA relative to UGCAUGU. In the case of B17 it was 0.14 KA relative to UGCAUGU; in that of B18, 0.0668 KA relative to UGCAUGU.

As to B19, the binding signal was 0.0954 KA relative to UGCAUGU. Consider B20, for which the binding signal is 0.0975 KA relative to UGCAUGU. Regarding B21, the binding signal is 0.106 KA relative to UGCAUGU. As for B22, the binding signal was 0.108 KA relative to UGCAUGU. In the case of B23 it was 0.141 KA relative to UGCAUGU; in that of B24, 0.829 KA relative to UGCAUGU; in that of B25, 0.117 KA relative to UGCAUGU. With B26 the figure was 0.0963 KA relative to UGCAUGU; with B27, 0.109 KA relative to UGCAUGU. In the case of B28 it was 0.646 KA relative to UGCAUGU; in that of B29, 0.0814 KA relative to UGCAUGU. On to B30, for which the binding signal is 0.124 KA relative to UGCAUGU. In the case of B31 it was 0.0868 KA relative to UGCAUGU.
